In ChEMBL document CHEMBL3988442, “University of Dundee, Small-Polar-MMV Screening Library” (2021):
Screen size: about 48,000 compounds; about 13,000 (27%) showed an effect of 50% or more. The list shows a part of the results.

System: Wolbachia pipientis
Assay: Anti-Wolbachia Cell-Based Screen
Assay type: functional
Set-up: scale not given: in the data most compounds retested in dose-response had high values
Conditions: 5 µM

Row | Structure (SMILES) | Percent Effect
1 | CN1CCN(C(=O)CCc2cc(Br)cs2)CC1 | -6.424%
2 | CN(C)CCN1CCO[C@H]2CCN(C(=O)c3cccs3)CC[C@@H]21.O=C(O)C(F)(F)F.O=C(O)C(F)(F)F | -1.673%
3 | Cc1cc(N(C)Cc2ccsc2)n2nc(C)c(C)c2n1 | -6.917%
4 | Cc1nn(C(C)C)c(C)c1CN1CCC(c2cc(C(C)C)n[nH]2)CC1 | 4.458%
5 | Cc1ccc(CN(C)Cc2cnc(N3CCOCC3)s2)o1 | 116.2%
6 | COc1ccnc(N2CCN(C(=O)Cc3ccn(C(C)C)n3)CC2)n1 | 115.4%
7 | CCNC(=O)N1CCCCC1CCO (centres undefined) | -12.11%
8 | CC(NC(=O)NCc1cccnc1N1CCCCC1)c1nccs1 (centres undefined) | -5.623%
9 | CNS(=O)(=O)c1cccc(CNc2ccc(C#N)cn2)c1 | 2.285%
10 | Cc1cccc(CN2C(=O)CO[C@@H]3CN(Cc4nccn4C)C[C@H]32)c1.O=C(O)C(F)(F)F | 6.159%
11 | Cn1c(=O)c2cc(C(=O)NCCc3ccccc3)ccc2n(C)c1=O | 97.39%
12 | COc1ccc(CN2CCC(C(N)=O)CC2)cc1SC(F)(F)F | 0.6878%
13 | Cc1cnn(C2CN(CC(=O)NCc3ccccn3)C2)c1 | 0.4192%
14 | Cc1ccoc1C(=O)N1CCc2ncnc(-c3cnn(C)c3)c2CC1 | 95.42%
15 | CCN1CCOCC12CCN(C(=O)Cc1cccs1)CC2.O=C(O)C(F)(F)F | 0.8444%
16 | CCOC(=O)C1(CCOC)CCN(Cc2nccn2CC)CC1 | -7.374%
17 | CC(NCc1ccccc1CN1CCCC1=O)c1ccc(C#N)cc1 (centres undefined) | -5.192%
18 | Cn1nnnc1SCCC(=O)NCC(C)(C)c1ccccc1F | -11.64%
19 | COc1ccc(CN2CC[C@@H](O)[C@@H]2Cc2ccccc2)cc1.O=C(O)C(F)(F)F | 17.99%
20 | Cc1ccc(C(=O)N2CC[C@H]3[C@@H]2CCC(=O)N3c2cccnc2)o1.O=C(O)C(F)(F)F | -21.39%

Row | Structure (SMILES) | Percent Effect
21 | c1cnn(CC2CN(c3ncnc4ccsc34)CCO2)c1 (centres undefined) | -13.22%
22 | O=C(C1CCOCC1)N1CC[C@H]2[C@H]1CCN2c1nncs1.O=C(O)C(F)(F)F | 9.105%
23 | Cc1nc(C)n(CC2CCCN(Cc3ccccc3C#N)C2)n1 (centres undefined) | 99.33%
24 | Cc1nnc(CN(C)C(=O)C(CC(C)C)N2CCCCC2=O)n1C (centres undefined) | -1.247%
25 | CCc1nc(C2CCCN2Cc2nc(CCOC)no2)no1 (centres undefined) | -0.7381%
26 | Cc1ccc(C(O)CNC(=O)NCc2nc(C)cs2)cc1 (centres undefined) | -27.45%
27 | Cc1ccc(OCCCNC(=O)C2(C)CC(=O)N3C=CC=CC3=N2)cc1 (centres undefined) | 121.9%
28 | CCCC(=O)N1CCC(c2cc[nH]n2)C1 (centres undefined) | 112.5%
29 | COCCN(Cc1cccnc1)c1nc(C)nc2oc(C)nc12 | 1.02%
30 | CC(C)N1CCC(Cc2cc(-c3cccc(C(=O)O)c3)ncn2)C1 (centres undefined) | -6.349%
31 | Cc1cnn(CC2CCCCN2C(=O)c2cc(C(N)=O)cs2)c1 (centres undefined) | 3.915%
32 | NCCc1nc(N(Cc2nccs2)C2CC2)c2ccccc2n1 | 3.563%
33 | COc1ccccc1C(=O)NC(C)CC(=O)O (centres undefined) | 5.398%
34 | OC(CNc1ncnc2c1CCNCC2)C(F)(F)F (centres undefined) | -1.789%
35 | CCCC(=O)N1CCC(Nc2ncc(Br)cn2)CC1 | -8.622%
36 | c1cc(CN2CCC(c3ccncc3)CC2)cc(Cn2cccn2)c1 | -4.875%
37 | CCOC(=O)c1coc(N2CCN(Cc3ccc(C)cc3)C(=O)C2)n1 | -18.23%
38 | CCOCCCNC(=O)C1(C)CCC(=O)N1c1ccccc1F (centres undefined) | 110.1%
39 | O=C1CSc2ccc(C(=O)N3CCCC(n4ccnc4)C3)cc2N1 (centres undefined) | 1.64%
40 | CN1CCS(=O)(=O)[C@@H]2CCN(C(=O)c3ccccc3)CC[C@@H]21.O=C(O)C(F)(F)F | -7.841%

Row | Structure (SMILES) | Percent Effect
41 | Cc1ccc(-c2nnc(CN3CC[C@H](CO)[C@@H](O)C3)o2)n1C | -9.968%
42 | CS(=O)(=O)NC1CCN(C(=O)c2ccc(F)cc2)CC1 | 22.77%
43 | O=C(NCCn1ccnc1)c1cncc(Br)c1 | 15.29%
44 | CCCC(C(=O)NC1CCN(S(C)(=O)=O)CC1)c1ccccc1 (centres undefined) | -7.418%
45 | CCOCC(=O)Nc1nccn1Cc1ccc(Br)cc1 | -3.698%
46 | Cc1ccc(CNC(=O)C2CCNC(=O)C2)c(OCCC(C)C)c1 (centres undefined) | 103.9%
47 | Cc1cnn(CC2CCCN2Cc2nnsc2Cl)c1 (centres undefined) | -1.868%
48 | O=C(Nc1nccs1)N(CCO)Cc1ccsc1 | -2.808%
49 | COCc1nnc(NC(=O)CN2C(=O)c3ccccc3NC2C(C)C)s1 (centres undefined) | 107.7%
50 | CN(Cc1ccc(F)cc1)[C@@H]1CN(C(=O)c2cccs2)C[C@H]1O | 3.837%
51 | CCN(CC)C(=O)NC(C)c1ccc(Oc2cccnc2)c(F)c1 (centres undefined) | 111%
52 | COc1ccc(-c2cc(CN)nc3ccnn23)cc1.Cl | 124.4%
53 | Cn1c2c(c(=O)n1C)CN(S(=O)(=O)c1cccs1)CCC2 | -5.821%
54 | O=C(c1ccsc1)N1CCc2nnc(COc3cncnc3)n2CC1 | -11%
55 | Cc1cc(-c2cnc(NCc3ccncc3)nc2C(C)C)on1 | 155.1%
56 | Cc1ccc(C(=O)N2CCN3C[C@H](Oc4cccc(F)c4)C[C@H]3C2)cn1.O=C(O)C(F)(F)F.O=C(O)C(F)(F)F | 3.581%
57 | Cl.Cl.O=C(NCc1cncc2c1CCN(C1CCOC1)C2)c1ccco1 (centres undefined) | 112.9%
58 | CN1CCCN(C(=O)c2ccc3c(c2)nc(N2CCOCC2)n3C)CC1 | 16.47%
59 | Cc1ccc(-c2nnc(CN3CC(n4cc(C)cn4)C3)o2)cc1 | 13.03%
